In PubChem BioAssay (NCI):
This is part of a sample that, as a whole, favours compounds with a hit. Of some 83,000 tested, about 20% had one in any assay.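 Values shown are percent growth following 48 h exposure of cells in 96-well plates to a single concentration of compound; below 10 was considered active.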 Unmarked numbers belong to inactive results. The source made the active and inactive calls.

The compounds below were run on SW-620 colon (assay: NCI-60 one-dose screen, 48 h (100 = growth as untreated, 0 = no growth, -100 = all killed)). Details: 10 µM.

Row | Compound | growth
1 | COc1ccc(-c2nc(-c3nc4ccc(Cl)cc4[nH]3)c3ccccn23)cc1 | 75.2%
2 | O=C(O)c1ccc(P(=O)(O)O)c([N+](=O)[O-])c1 | 98.2%
3 | COc1ccc2c(c1)N(CCO)C1=C(C(=O)OC1)C2c1ccc(OC)c(OC)c1 (centres undefined) | 17.5%
4 | CC(=O)O[C@]1(C)CC[C@H]2[C@H](CNCCc3ccc(Cl)cc3)C(=O)O[C@@H]2C2=C(C)C(=O)C[C@H]21 | 82%
5 | COc1ccc(Cl)cc1-n1nnc(-c2nc3ccccc3[nH]2)c1N | 75.6%
6 | O=C1/C(=C\c2ccc(F)cc2)CN(C(=O)c2ccccc2)C/C1=C\c1ccc(F)cc1 | -44.4% (active)
7 | CCC(=O)N1C/C(=C/c2ccc(Cl)cc2)C(=O)/C(=C/c2ccc(Cl)cc2)C1 | -63.6% (active)
8 | COc1cc(C2CC(c3ccc(Nc4ccnc5cc(Cl)ccc45)cc3)=NN2c2ccc(Cl)cc2)cc(OC)c1OC (centres undefined) | 39.4%
9 | COc1cc(NC(=O)CCSc2nc3ccc(C)cc3c(=O)n2Cc2ccccc2)cc(OC)c1OC | 84.5%
10 | COc1cc(Nc2ncnc(Nc3ccc4c(n3)NC(=O)C(C)(C)O4)n2)cc(OC)c1OC | 32.9%
11 | C[C@@H]1C=C2C(=O)O[C@@H]3CC[C@H](C1)[C@]23O | 48.8%
12 | N#CCCN1C/C(=C/c2ccc(Cl)cc2)C(=O)/C(=C/c2ccc(Cl)cc2)C1 | -48.4% (active)
13 | Cc1[nH]nc2c1C(c1cnn(C)c1)C(C#N)=C(N)O2 (centres undefined) | 102%
14 | O=C(Nc1nc2ccc(F)cc2s1)c1cc(-c2ccc(F)cc2)n2nc(-c3ccccc3)cc2n1 | 62.4%
15 | COc1ccc(-c2nc(-c3nc4cc(Cl)c(Cl)cc4[nH]3)c3ccccn23)cc1 | 79.6%
16 | Cc1ccc(CC#N)cc1C | 109%
17 | O=C1/C(=C\c2ccc(Cl)cc2)CN(C(=S)Nc2ccccc2)C/C1=C\c1ccc(Cl)cc1 | -84.9% (active)
18 | C#Cc1ccc(-n2c(/C=C/c3ccc4ccccc4n3)nc3ncccc3c2=O)cc1 | -51% (active)
19 | N#CCCN1C/C(=C/c2ccccc2)C(=O)/C(=C/c2ccccc2)C1 | -24.9% (active)
20 | CCC(=O)N1C/C(=C/c2ccc(OC)cc2)C(=O)/C(=C/c2ccc(OC)cc2)C1 | -50.1% (active)

Row | Compound | growth
21 | Cc1ccc(C)c(C(O)(c2cc(C)ccc2C)C2(O)CCCCC2)c1 | 96.8%
22 | O=C1/C(=C\c2ccc(F)cc2)CN(C(=O)c2ccc([N+](=O)[O-])cc2)C/C1=C\c1ccc(F)cc1 | -58.4% (active)
23 | CC(=O)OCc1cc(-c2nc3ccccc3[nH]c2=O)nn1-c1ccc(Cl)cc1 | 111%
24 | O=C1/C(=C\c2ccc(Cl)cc2)CN(C(=O)c2ccccc2)C/C1=C\c1ccc(Cl)cc1 | -33.8% (active)
25 | CC(C)(C)c1cc(Br)cc(C(C)(C)C)c1O | 112%
26 | C#Cc1ccc(-n2c(/C=C/c3ccc(C(F)(F)F)cc3)nc3ncccc3c2=O)cc1 | -12.3% (active)
27 | CC/C(=C(/c1ccc(OCCN(C)C)cc1)c1ccc(OC(=O)CCCCC(=O)c2c(C)[nH]c(/C=C3\N=C(c4ccc[nH]4)C=C3OC)c2C)cc1)c1ccccc1 | 55.8%
28 | CSc1nn(-c2ccccc2)c2ncnc(Oc3ccccc3)c12 | 104%
29 | COc1cc(/C=C\c2cc(OC)c(OC)c(OC)c2)cc(NS(=O)(=O)c2ccc(Cl)cc2)c1OC | 30.4%
30 | COc1ccc(/C=C2/CN(CCC#N)C/C(=C\c3ccc(OC)cc3)C2=O)cc1 | -37.2% (active)
31 | c1ccc(CP(Cc2ccccc2)c2ccccc2)cc1 | 105%
32 | COc1ccc(-c2nc(-c3nc4cc(Cl)c(F)cc4[nH]3)c3ccccn23)cc1 | 71.6%
33 | Cc1nc2ccccc2c(N)c1-c1cc(C)c2c(C)nc3ccccc3c2n1 | -65.7% (active)
34 | CC1(C)CCC(=NNC(N)=S)CC1 | 105%
35 | Nc1nc(Nc2ccccc2)n[nH]1 | 107%
36 | CCOC(=O)N1C/C(=C/c2ccc(OC)cc2)C(=O)/C(=C/c2ccc(OC)cc2)C1 | -38.7% (active)
37 | CC(=O)n1c(-c2ccc(Cl)c(Cl)c2)cn(-c2ccc(Cl)cc2)c1=O | 38.7%
38 | N=C(N)c1ccc(-c2ccc(-c3ccco3)o2)cc1 | 60.3%
39 | COc1ccc(/C=C/C(C)=N/OCC(=O)O)cc1 | 107%
